Results filed as inconclusive are left out. Values without a mark were called inactive. Calls of active or inactive are those of the source. The call rests on the fitted dose curve; in most records, active means well fitted cell-killing curve with a large enough effect in the repeat runs; inconclusive means weak or mixed curves, or effect the other way; inactive means flat fitted curve, though single readings scatter.
experiment: qHTS RealTime-Glo MT Cell Viability Assay in HEK293 cells - 40 hour (AID 1224874); details: RealTime-Glo luminescence; max response: stronger effect = lower value; further: nearly all actives have a fitted effect of over 50% in size
Source text: U.S. Tox21 Program National Center for Advancing Translational Sciences [NCATS] NIH Chemical Genomics Center [NCGC] U.S. Environmental Protection Agency [EPA] National Institutes of Environmental Health Sciences [NIEHS] National Toxicology Program [NTP] U.S. Food and Drug Administration [FDA] Tox21 Assay Overview: Measure of cell viability is critical in the cell-base assay. Analysis of cell viability is necessary for the characterization of cell responses to cytotoxic drugs and environmental stress. A RealTime-Glo MT Cell Viability Assay to monitor cell viability in real time of continues cell culture during 40 hours of compound treatment was used to screen Tox21 10K library compounds in Hek293 cells. The RealTime-Glo MT Cell Viability Assay is a nonlytic, homogeneous, bioluminescent method to measure cell viability in real time using a simple, plate-based method. The assay involves adding NanoLuc luciferase and a cell-permeant prosubstrate to cells in culture. Viable cells reduce the proprietary prosubstrate to generate a substrate for NanoLuc luciferase. This substrate diffuses from cells into the surrounding culture medium, where it is rapidly used by the NanoLuc Enzyme to produce a luminescent signal. The signal correlates with the number of viable cells, making the assay well suited for cytotoxicity studies.
Tox21 Assay Protocol Summary: The mixture of Hek293 cell suspension and reagents were dispensed at 600cells/6 ul/well in 1536-well tissue culture treated black solid bottom plates using a Multidrop dispenser. After the assay plates were incubated at a 37 C/5% CO2 incubator for 5 hours, 23 nL of compounds dissolved in DMSO, positive and negative controls was transferred to the assay plate by a pintool work station. The plates were incubated at 37 C for 40 hours. The luminescence intensity were measured at 0h, 8h, 16h, 24h, 32h and 40h time points using ViewLux plate reader during compound treatment.
On the % scale 0 is the no-effect control and ±100 the full control effect; potency means the concentration at half of the fitted maximal effect.

SMILES	max response	Potency
NC(=O)Cc1cccc2ccccc12	2.56%	–
CCCC[N+](C)(CCCC)CCCC	-1.08%	–
CNCC(O)c1ccc(O)c(O)c1 (stereo not given)	0.68%	–
CCCCCC(=O)OCCc1ccccc1	5.56%	–
CC(C)(C)C(=O)Oc1ccc(S(=O)(=O)Nc2ccccc2C(=O)NCC(=O)O)cc1	7.92%	–
CN1CC(=O)N/C1=N/C(=O)Nc1cccc(Cl)c1	-14.4%	–
Cc1onc(-c2c(Cl)cccc2Cl)c1C(=O)Cl	2.75%	–
CC1=CC(=O)[C@H]2C[C@@H]1C2(C)C	-1.77%	–
C[N+]1(C)CCCC(OC(=O)C(O)(c2ccccc2)c2ccccc2)C1 (stereo not given)	-4.47%	–
COc1c(N2CCNC(C)C2)c(F)cc2c(=O)c(C(=O)O)cn(C3CC3)c12 (stereo not given)	14%	–
NC(=O)N1c2ccccc2CC(=O)c2ccccc21	2.12%	–
COc1cc(C(=O)OC(COCCC(C)C)CN2CCOCC2)cc(OC)c1OC (stereo not given)	-2.35%	–
Nc1ccn([C@@H]2O[C@H](CO)[C@@H](O)[C@@H]2O)c(=O)n1	6.05%	–
CCOc1c(N2CCOCC2)cnn(C)c1=O	3.38%	–
COc1cc(C)nc(-n2nc(C)cc2OC)n1	-0.0998%	–
CCCCN(CCC(=O)OCC)C(C)=O	0.53%	–
C[N+]12CCC(CC1)C(OC(=O)C(O)(c1ccccc1)c1ccccc1)C2 (stereo not given)	4.99%	–
CCCCCCCCCCCCCCCCCCO	-1.19%	–
COCCOC[C@H](CC1(C(=O)NC2CCC(C(=O)O)CC2)CCCC1)C(=O)Oc1ccc2c(c1)CCC2 (stereo not given in full)	5.36%	–
CC[N+](C)(CC)CCOC(=O)C1c2ccccc2Oc2ccccc21	3.05%	–

SMILES	max response	Potency
Clc1cc(Cl)c(Cl)nc1Cl	-11.7%	–
CO[C@@]1(NC(=O)CSC[C@@H](N)C(=O)O)C(=O)N2C(C(=O)O)=C(CSc3nnnn3C)CS[C@@H]21	-2.75%	–
CC(=O)O[C@@]12CO[C@@H]1C[C@H](O)[C@@]1(C)C(=O)[C@H](O)C3=C(C)[C@@H](OC(=O)[C@H](O)[C@@H](NC(=O)OC(C)(C)C)c4ccccc4)C[C@@](O)([C@@H](OC(=O)c4ccccc4)[C@H]21)C3(C)C	–	33.8 nM (active)
CCN1CCOCC1	-0.712%	–
C=COCC1CCC(COC=C)CC1 (stereo not given)	-3.6%	–
C[N+](C)(C)CCCCCCCCCC[N+](C)(C)C	9.07%	–
NC(=O)N[C@@H](CCC(=O)O)C(=O)O	5.25%	–
C1CCC2=NCCCN2CC1	20.2%	–
CC(C)(C)OC(=O)c1cccc(N)c1	-10%	–
CCC(C)(CCCC(C)C)OC(C)=O (stereo not given)	6.35%	–
CC(=O)Nc1ccc(OCC(O)CNC(C)C)cc1 (stereo not given)	-1.7%	–
Nc1ccn([C@@H]2O[C@H](CO)[C@@H](O)C2O)c(=O)n1 (stereo not given in full)	6.25%	–
CC(C)CCCO	9.91%	–
C[C@H]1C[C@H]2[C@@H]3CCC4=CC(=O)C=C[C@]4(C)[C@H]3C(=O)C[C@]2(C)[C@@]1(O)C(=O)CO	0.535%	–
CCCCCCCCCCOc1cc2c(=O)c(C(=O)OCC)c[nH]c2cc1OCC	4.14%	–
Cc1ccc(C(=O)Nc2ccc(S(=O)(=O)O)c3cc(S(=O)(=O)O)cc(S(=O)(=O)O)c23)cc1NC(=O)c1cccc(NC(=O)Nc2cccc(C(=O)Nc3cc(C(=O)Nc4ccc(S(=O)(=O)O)c5cc(S(=O)(=O)O)cc(S(=O)(=O)O)c45)ccc3C)c2)c1	4.78%	–
O=C1CCCCCCCCCCCCCCO1	0.109%	–
O=CN(CCO)CCO	-0.597%	–
CN1C(C)(C)CC(O)CC1(C)C	2.49%	–
O=C(CO)[C@@H](O)[C@H](O)[C@H](O)CO	1.94%	–

Source: PubChem BioAssay (Tox21)
